Dicer processing: human Dicer pre-microRNA cleavage inhibition; cat-ELCCA pre-miR-21 Dicer processing, chemiluminescence; stronger effect = higher value; 6% of 47,000 active; AID 1347074; z-score at 25 µM; in the data active means z-score above about 3, passing the limit was not always enough;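 further: plate controls were vehicle for no effect and no enzyme for full effect; higher signal means more uncleaved substrate so more Dicer inhibition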
Target sequence (Q9UPY3 whole entry, looked up): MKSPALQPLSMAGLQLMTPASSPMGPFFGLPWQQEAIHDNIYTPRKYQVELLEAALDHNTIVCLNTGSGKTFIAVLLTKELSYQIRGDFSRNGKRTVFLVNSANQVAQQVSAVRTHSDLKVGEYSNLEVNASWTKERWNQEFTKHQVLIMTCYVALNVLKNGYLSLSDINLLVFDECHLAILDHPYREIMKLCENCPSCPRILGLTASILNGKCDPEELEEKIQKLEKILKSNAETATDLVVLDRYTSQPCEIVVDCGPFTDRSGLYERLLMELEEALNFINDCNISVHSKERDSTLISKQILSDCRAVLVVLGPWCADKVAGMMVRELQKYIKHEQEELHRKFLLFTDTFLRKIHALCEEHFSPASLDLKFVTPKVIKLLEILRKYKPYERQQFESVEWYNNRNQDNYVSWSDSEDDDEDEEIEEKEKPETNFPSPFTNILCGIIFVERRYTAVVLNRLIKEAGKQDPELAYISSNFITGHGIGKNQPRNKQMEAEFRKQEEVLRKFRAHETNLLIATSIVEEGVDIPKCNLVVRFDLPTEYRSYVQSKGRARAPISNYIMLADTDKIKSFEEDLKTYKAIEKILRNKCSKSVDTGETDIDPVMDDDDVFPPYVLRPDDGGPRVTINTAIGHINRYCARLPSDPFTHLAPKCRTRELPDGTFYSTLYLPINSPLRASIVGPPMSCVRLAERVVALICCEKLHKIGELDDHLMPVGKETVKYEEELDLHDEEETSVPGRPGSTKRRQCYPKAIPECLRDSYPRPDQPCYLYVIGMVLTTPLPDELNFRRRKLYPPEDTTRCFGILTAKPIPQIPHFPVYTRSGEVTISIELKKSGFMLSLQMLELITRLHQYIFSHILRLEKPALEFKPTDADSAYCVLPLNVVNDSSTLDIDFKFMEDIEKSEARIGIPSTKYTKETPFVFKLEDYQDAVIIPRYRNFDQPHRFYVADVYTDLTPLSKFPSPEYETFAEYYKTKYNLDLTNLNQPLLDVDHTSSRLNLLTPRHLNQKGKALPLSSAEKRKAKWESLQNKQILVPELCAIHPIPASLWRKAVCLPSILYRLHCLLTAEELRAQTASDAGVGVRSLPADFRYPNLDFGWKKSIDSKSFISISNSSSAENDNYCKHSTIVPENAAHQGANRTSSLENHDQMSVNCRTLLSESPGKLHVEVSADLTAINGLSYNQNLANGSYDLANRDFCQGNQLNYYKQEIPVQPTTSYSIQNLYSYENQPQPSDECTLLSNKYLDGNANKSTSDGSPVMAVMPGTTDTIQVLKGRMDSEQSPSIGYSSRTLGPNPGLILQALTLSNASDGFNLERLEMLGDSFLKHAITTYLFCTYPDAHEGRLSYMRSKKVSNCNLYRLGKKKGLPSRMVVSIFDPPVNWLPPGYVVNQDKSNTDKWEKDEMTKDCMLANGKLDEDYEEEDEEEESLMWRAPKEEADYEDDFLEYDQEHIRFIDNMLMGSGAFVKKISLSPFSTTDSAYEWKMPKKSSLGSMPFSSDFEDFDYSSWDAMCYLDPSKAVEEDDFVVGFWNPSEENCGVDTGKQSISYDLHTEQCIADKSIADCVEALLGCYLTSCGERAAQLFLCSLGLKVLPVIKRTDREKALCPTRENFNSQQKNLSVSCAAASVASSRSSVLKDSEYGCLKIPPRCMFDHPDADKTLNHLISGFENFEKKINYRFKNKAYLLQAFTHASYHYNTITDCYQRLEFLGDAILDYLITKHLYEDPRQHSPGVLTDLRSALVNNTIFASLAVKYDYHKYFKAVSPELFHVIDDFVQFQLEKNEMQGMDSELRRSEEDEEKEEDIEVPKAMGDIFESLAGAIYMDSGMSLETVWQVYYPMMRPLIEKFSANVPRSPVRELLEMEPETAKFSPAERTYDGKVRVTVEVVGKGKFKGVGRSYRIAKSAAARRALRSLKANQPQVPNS
The depositor's hits bear a star. Many of the other results were omitted from the sample, so hits are more common in it than they were.

SMILES	Dicer processing
O=C(O)CNC(=O)c1cc(C(F)(F)F)cc(C(F)(F)F)c1	-0.81
COC(=O)c1ccc(N2C(=O)CC(N3CCN(C)CC3)C2=O)cc1 (centres undefined)	0.87
COc1ccccc1C(=O)Oc1ccc2c(=O)c(Oc3ccccc3Br)coc2c1	2.2
CSc1c(CC(=O)Nc2ccccc2)n(C)c2ccccc12	3.7*
Cc1ccc(N(CC(N)=O)C2SC(=O)NC2=O)cc1 (centres undefined)	-6.2
COc1cc2c(cc1OC)CN(S(=O)(=O)c1ccc3c(c1)CCC(C)(C)O3)CC2	-0.69
CCOC(=O)C(N)CSC1CCCCO1 (centres undefined)	-0.84
COc1ccccc1NC(=O)Nc1c(SC)nsc1SC	-0.75
c1ccc(-c2nc(Nc3ccc4c(c3)OCCO4)c3ccccc3n2)cc1	5.4*
Cc1ccc(N)c(C(=O)Nc2ccc(Cl)cc2)c1	5.1*
O=C(NCC1COc2ccccc2O1)C(=O)NCC1OCCc2ccccc21 (centres undefined)	1.5
O=c1[nH]nc(-c2ccccc2)c2ccccc12	-0.94
CCOC(=O)C(CC)Oc1ccc2c(=O)c(-c3ccc(Cl)cc3)coc2c1 (centres undefined)	1.1
COc1ccc(-c2cc(-c3cc(OC)ccc3O)[nH]n2)cc1	8.1*
O=C(O)CSCC(=O)Nc1nnc(C2CC2)s1	0.96
CCOC(=O)C1=C(C)N=C2SCC(=O)N2C1c1ccc(OC)c2ccccc12 (centres undefined)	-0.66
CSc1sc(-c2nc(C)cs2)c(C)c1-c1ccnc(SCc2ccc(Cl)cc2)n1	-0.73
c1cc(CNc2ccc3c(c2)OCO3)ccn1	1.7
COc1ccc(/C=N/c2nc3ccccc3[nH]2)cc1	-0.1
CC(C)(C)C(=O)/C(C#N)=C/c1ccc(C(F)(F)F)cc1	3.2*
Cc1ccc2c(c1)-c1cc(C)nn1C(c1cccc(O)c1O)N2 (centres undefined)	32*
Cc1cccc(NC(c2ccc(O)cc2)c2ccc3ccc(C)nc3c2O)n1 (centres undefined)	2.5
S=C(NCCc1ccccc1)Nc1cccc(Cl)c1Cl	0.28
N#Cc1cn(-c2ccc(F)cc2F)c(=O)[nH]c1=O	37
COc1cc2c(cc1OC)-c1c(C#N)c(-c3ccc(Cl)cc3)c(C(=O)c3cccs3)n1CC2	-0.34
SMILES	Dicer processing
Cn1c(-c2ccc(Cl)cc2)cnc1NCc1ccc(F)cc1	2.6
COc1ccc(OC)c(NC(=O)c2sc3nc(-c4cccs4)ccc3c2N)c1	0.91
CCOC(=O)NNC(=S)Nc1ccc(Cl)cc1Cl	-0.56
CCOc1c(N2CC(C)OC(C)C2)c(=O)c1=O (centres undefined)	6*
CCOc1nc(C)ccc1-c1noc(-c2ccc(OC)c(OC)c2)n1	0.4
C(=C\c1ccccc1)/Cn1cnc2ccccc21	1.2
O=c1[nH]nc(Cc2ccccc2)c2ccccc12	4*
OC1(c2ccc(Cl)cc2)CCNCC1	-1.3
O=c1ccn([C@@H]2O[C@H](COP(=O)(O)OP(=O)(O)O)[C@@H](O)[C@H]2O)c(=O)[nH]1	-0.44
COc1cccc(-n2c(N)c(C#N)c3ccc([N+](=O)[O-])cc3c2=O)c1	-0.03
COc1ccc(-c2nnc3c4ccccc4c(C)nn23)cc1S(=O)(=O)NC1CCCCC1	2.5
COc1ccc(C2Nc3ccccc3-c3nnc(SC)nc3O2)cc1 (centres undefined)	1.5
Cc1occc1-c1nnc(SCCC(=O)O)o1	1.4
C#CCOC(=O)Nc1cnc(OCCOC)c(C(F)(F)F)c1	-1.7
Cc1cc(C)c2[nH]c(C)c(CN(C)C)c(=O)c2c1	0.29
O=c1[nH]c(O)c(C=Nc2cc(C(F)(F)F)cc(C(F)(F)F)c2)c(=O)[nH]1	-0.37
C=C1c2ccccc2C(=O)N1c1cc(Cl)cc(Cl)c1	0.9
COc1ccc(Br)c(C(=O)/C(C#N)=C/c2ccc(N(C)C)cc2)c1	6.2*
Cc1c2c(=O)n(-c3ccccc3)[nH]c2cc(=O)n1Cc1cccnc1	0.96
Nc1cccc(-c2nc3cc4sc(-c5cccc(N)c5)nc4cc3s2)c1	0.71
CCOc1ccc(C2Sc3ccccc3NC3=C2C(=O)OC3)cc1 (centres undefined)	-0.38
O=[N+]([O-])c1ccc(/C(CN2CCCCC2)=N/O)cc1	1.1
CCC(c1c(N)nc(SCc2ccc([N+](=O)[O-])cc2)[nH]c1=O)c1c(N)nc(SCc2ccc([N+](=O)[O-])cc2)[nH]c1=O	-0.66
CC(C)(C)c1cc(N/C=C/c2nnnn2-c2ccc(Cl)cc2)no1	-1.2
N#C/C(=C\Nc1ccc(Cl)cn1)S(=O)(=O)c1ccc(Cl)cc1	1.2
SMILES	Dicer processing
NC(=O)C(=O)O	-0.58
COc1ccccc1NC(=O)OCc1ccc(-c2cc(C(F)(F)F)cc(C(F)(F)F)c2)o1	2.7
O=C(O)c1ccc(Nc2ccnc3cc(Cl)ccc23)cc1	1.6
CC(C)(C)c1ccc(-c2nnc(-c3ccccc3N)o2)cc1	4.6
COC(=O)/C=C(/Nc1ccc(Cl)c(Cl)c1)C(=O)OC	0.22
C#CCSc1nnc2[nH]c(=O)cc(N)n12	2.7
Cc1cc(=O)[nH]c(N/N=C\c2cccc3ccccc23)n1	3.3*
COc1ccc2c(c1)nc(NCCO)n2C	1.9
COc1cccc2c1c(NC(=O)CCC(=O)O)nn2C	-2.4
O=C1NC(c2ccccc2Cl)Nc2sc3c(c21)CCN(Cc1ccccc1)C3 (centres undefined)	1.9
Nc1nc2c(nc(NCCCN3CCOCC3)n2[C@H]2O[C@@H](CO)[C@H](O)[C@@H]2O)c(=O)[nH]1	3.5*
O=c1c2c(n3nnnc3n1Cc1ccccc1)-c1ccccc1CC21CCCCC1	3.2*
COc1nc(-c2ccc(C)cc2)ccc1-c1noc(-c2ccco2)n1	0.45
CCC1SC2=NCN(c3ccccc3)CN2C1=O (centres undefined)	-2.4
O=c1[nH]ccc2c(O)cccc12	0.24
O=C(CSc1n[nH]c(-c2ccccc2F)n1)c1ccccc1	1.2
CCCC1=C(C(=O)OCC)C(c2ccccc2F)n2c(nc3ccccc32)N1 (centres undefined)	0.12
CC1(C)Cc2c(c(N3CCOCC3)nc3sc4c(=O)n(-c5ccc(Cl)cc5)cnc4c23)CO1	0.66
CN(C(=O)c1ccccc1)C(=O)N(C)C(=O)c1ccccc1	-1.4
CCOC(=O)c1cnc(Nc2nc3ccccc3s2)nc1CSc1ncccn1	1.1
CC(C)S(=O)(=O)c1csc(NC(=O)Nc2cc(C(F)(F)F)cc(C(F)(F)F)c2)c1	-0.31
CSc1nnc2c(n1)OC(c1ccc(O)c(O)c1)Nc1ccccc1-2 (centres undefined)	4.4*
Cn1c(=O)c2cnc(-c3ccccc3)nc2n(C)c1=O	2.9
CCSc1nnc2nc3c4ccccc4c4ccccc4c3nn12	1.3
Cc1c(NC(=O)CN(c2ccccc2)S(=O)(=O)N(C)C)c(=O)n(-c2ccccc2)n1C	2.6
SMILES	Dicer processing
CC1=Nc2cc(Cl)c(Cl)cc2NC(C)(C)C1	7.2*
CCc1ccc(CN2CCC(N3CCN(CCO)CC3)CC2)cc1	0.59
O=C(CN1C(=O)c2cccc3cccc1c23)NCc1ccc2c(c1)OCO2	1.2
CCNC(=O)N(C)c1nncnc1C(=O)NC	4.5*
COc1nc(NS(=O)(=O)c2ccc(C)cc2)nc(C)c1Cl	-0.17
O=C(CSc1nnc2ccccn12)Nc1ccccc1F	0.57
CCCCCCCC(=O)Nc1nc2c(s1)CCc1cc(OC)ccc1-2	0.09
CCOC(=O)c1c(C)n(C)c2cc(-c3ccc(F)cc3)c(O)cc12	2.4
O=C(Nc1ccc(OC(F)(F)F)cc1)OC(Cc1ccccc1)C(F)(F)F (centres undefined)	-1.3
CC(C)c1cc(Br)c(NC(=O)NCc2ccco2)c(Br)c1	1.2
C=CCn1c(=S)sc2c(=O)n(/N=C/c3ccc(Cl)cc3Cl)c(C)nc21	-1.8
Cc1ccc(S(=O)(=O)Nc2ccc(O)c(S(=O)(=O)c3ccc(C)cc3)c2)cc1	4*
Cn1c2c(c(=O)[nH]c1=O)C(c1ccc(OC(=O)c3ccccc3)cc1)C1=C(N2)c2ccccc2C1=O (centres undefined)	0.21

From PubChem BioAssay
